SW480 rereplic: DNA re-replication induction in SW480 cells; AID 624297; SW480 DNA re-replication, Hoechst DNA content imaging, 48 h; Potency, µM (highest dose often 46.1 µM), for the others: top-dose re-replication activation, most hits filed as activators; hit rate 1.8% among 340,000; note: % of control where 0% means no effect; nearly all actives have a fitted effect of over 55% in size
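First, 250 cells per well were seeded. Next, compound or vehicle (23 nL) was pinned in, plates sat 48 hr at 37 C. Finally Hoechst was added for 40 min before fluorescence scanning.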
HT1080 IDH1KD tx: kills HT-1080 cells with IDH1 knockdown; HT-1080 IDH1 knockdown viability, ATP luminescence, 48 h; Potency, µM (highest dose often 46.1 µM), for inactives: at the highest dose activity, negative = toxicity, most hits filed as cytotoxic; hit rate 2% among 360,000; AID 686971;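 note: 0% = DMSO wells and -100% = cell-free medium wells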
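HT-1080-IDH1KD cells (IDH1 knocked down), 750/well in RPMI with 5% FBS, treated with compound 48 h at 37 degrees C. Viability by CellTiter-Glo luminescence, normalised to DMSO and no-cell wells; concentration-response curves classed.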
HT1080-NT tox: kills 2HG-producing HT-1080-NT fibrosarcoma cells; Potency, µM (doses to about 46.1 µM), without a hit: at the top dose activity, negative = less viability, usual class: cytotoxic; hit rate 1.6% among 360,000; HT-1080-NT fibrosarcoma viability, CellTiter-Glo ATP luminescence, 48 h;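 note: NT is the 2HG producing partner of a matched IDH1 knockdown line; 0% = DMSO-treated cells and -100% = media-only wells without cells; nearly all actives have a fitted effect of over 55% in size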
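HT-1080-NT fibrosarcoma cells (2HG-overproducing), 750 cells/well in RPMI with 5% FBS, dosed after 2 h and incubated 48 h at 37C. CellTiter-Glo luminescence normalized to DMSO and no-cell wells; concentration-response curves fitted and classed.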
KB-V1 cytotox: kills drug-selected multidrug resistant KB-V1 cells | Potency, µM (top dose mostly 46.1 µM), most hits filed as cytotoxic | AID 1347076 | KB-V1 MDR cells viability, CellTiter-Glo, 72 h | hit rate 3.4% among 400,000; note: % is set by controls: 0 for no effect and ±100 for the full control effect; nearly all actives have a fitted effect of over 60% in size
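qHTS viability screen in drug-selected KB-V1 MDR cells: 72 h compound treatment at 37 degrees C, ATP luminescence end point.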
MCF10A rerep: inducers of DNA re-replication in MCF 10A breast cells. AID 624296. hit rate 2.9% among 350,000. MCF 10A DNA re-replication, Hoechst nuclear intensity, 48 h. Potency, µM (titrated, usually from 46.1 µM), without a hit: top-dose activity, positive = re-replication, usual class: activators; note: % of control where 0% means no effect; nearly all actives have a fitted effect of over 50% in size
KB-3-1 cytotox: kills parental KB-3-1 adenocarcinoma cells. KB-3-1 viability, CellTiter-Glo ATP luminescence, 72 h. Potency, µM (series often up to 46.1 µM), most hits filed as cytotoxic. hit rate 1.4% among 400,000; note: % is set by controls: 0 for no effect and ±100 for the full control effect; nearly all actives have a fitted effect of over 60% in size
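Cytotoxicity in the drug-sensitive parental line KB-3-1 was scored as loss of CellTiter-Glo luminescence following 72 h incubation with compound. Values come from curve fitting of normalized concentration-response data.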
* = called active by the depositor; i = inactive; ? = inconclusive; · = no result given; ! = a repeat was not active; [ ] = remark or other dose. Most compounds without a hit are left out; they make up all but 7.9% or so of the library. Calls come from the whole dose curve; as a rule, active = well fitted curve in the direction sought with a large enough effect; inconclusive = small, poorly fitted or top-dose-only effect, or another doubt; inactive = no such curve, though single readings can be large; an effect the other way counts as inactive or inconclusive. Potency is the fitted concentration of half-maximal effect.

SMILES	SW480 rereplic	HT1080 IDH1KD tx	HT1080-NT tox	KB-V1 cytotox	MCF10A rerep	KB-3-1 cytotox
COc1cccc(-c2nn(C)c3sc(C(=O)NCCc4ccc(Cl)cc4)cc23)c1	·	·	·	i	·	i
Cc1ccc(Oc2ccc(S(=O)(=O)N3CCOCC3)cc2C(N)=O)c(-n2nc3ccccc3n2)c1	5.2µM*	4.1µM*	?	18µM*	4.6µM*	6.5µM*
COc1ccc(-c2cc(C(F)(F)F)nc(NCc3ccc(Cl)cc3)n2)cc1	·	·	·	i	·	i
Cc1ccc(C(=O)N/C(=C\c2ccc(-c3ccccc3[N+](=O)[O-])o2)C(=O)NCCCN(C)C)cc1	2%	-20%	-5%	i	11%	i
CSc1nc(C(=O)N2CCCC(Nc3ccc(C)c(C)c3)C2)cs1 (stereo unspecified)	-3%	-11%	1%	?	-20%	i
CCOCCCNC(=O)c1ccc2c(c1)N(CC)C(=O)c1ccccc1S2=O (stereo unspecified)	5%	-27%	-12%	18µM*	6%	?
O=C1CCc2cc(S(=O)(=O)Nc3ccc(Cl)c(Cl)c3)ccc2N1	·	·	·	i	·	i
COc1ccc(CC(=O)N2CCc3cc(OC)c(OC)cc3C2C)c(OC)c1 (stereo unspecified)	18%	-5%	1%	i	6%	i
Cc1nc(Nc2ccncc2)c2oc3ccccc3c2n1	?	13µM*	-15%[9.24 µM]	i	?	?
O=C(Cc1ccc(Br)cc1)NCc1ccccc1	5.8µM*	2.9µM*	8.2µM*	4.6µM*	5.8µM*	5.8µM*
Nc1nc(COC(=O)CCC(=O)c2ccccc2)nc(Nc2ccccc2)n1	-46%	-1%	6%	i	13%	i
COC(=O)c1ccc(CN2C(=O)NC(Cc3c[nH]c4ccccc34)C2=O)cc1 (stereo unspecified)	-3%	-7%	-16%	18µM*	0%	i
O=C(N/N=C/c1ccc2c(c1)OCO2)c1ccc2ccccc2n1	?	?	-13%	i	?	i
CCOC(=O)c1c(NC(=O)CSc2ncn[nH]2)sc(C(C)=O)c1C	-11%	-1%	0%	i	-6%	i
CCn1c(=NC(=O)c2ccc(S(=O)(=O)N3CCCC3)cc2)sc2cc(Br)ccc21	·	·	·	i	·	i
O=C(N/N=C/C(Br)=C/c1ccccc1)c1cnccn1	3.3µM*	?	?	i	16µM*	i
CCN(CC(=O)Nc1c(F)cccc1F)C(=O)CSc1nc(C)cc(C)n1	-6%	2%	-5%	i	2%	i
O=C(O)c1ccc(N/N=C/c2cc3cc4c(cc3nc2Cl)OCCO4)cc1	?	-3%	-1%	i	13µM*	i
CCCCC1CCC(C(=O)N(CC(C)C)c2c(N)n(Cc3ccccc3)c(=O)[nH]c2=O)CC1 (stereo unspecified)	0%	1%	8%	i	0%	i
Cc1ccc(NC2=C(NCCO)C(=O)c3ccccc3C2=O)cc1	?	?	?	i	19%	?
O=C(NCC1CCN(Cc2cccc(Cl)c2)CC1)C1CCCN(c2ncnc3c2nc2n3CCCCC2)C1 (stereo unspecified)	1%	?	21µM*	i	10%	i
C[C@]12CC[C@@H]3c4ccc(OC(=O)c5ccccc5)cc4CC[C@H]3[C@@H]1CC[C@@H]2O	-43%	0%	-1%	21µM*	30µM*!	?
Cc1ccccc1CN(c1ccc(C(=O)N2CCCC2)cc1)S(C)(=O)=O	-4%	2%	9%	i	?	i
CCOC(=O)c1sc(NC(C)=O)nc1-c1ccccc1	-1%	7%[9.24 µM]	-6%	i	-3%	i
CCn1c(SCC(=O)NCCCN2CCCC2=O)nnc1-c1cccc(C)c1	-2%	-4%	3%	i	6%	i
SMILES	SW480 rereplic	HT1080 IDH1KD tx	HT1080-NT tox	KB-V1 cytotox	MCF10A rerep	KB-3-1 cytotox
O=C(CC1Sc2ccccc2NC1=O)Nc1ccccc1[N+](=O)[O-] (stereo unspecified)	5%	-5%	-3%	16µM*	9%	i
C=CCNC(=S)N1CCN(c2ccc([N+](=O)[O-])cc2)CC1	-4%	-6%	0%	15µM*	11%	i
CCCc1cnc(Nc2nc(C(N)Cc3ccc(OC)cc3)cs2)nc1 (stereo unspecified)	·	?	21µM*	?	·	?
Cc1cccc(N2CCN(CCNC(=O)C3COc4ccccc4C3)CC2)c1C (stereo unspecified)	·	·	·	i	·	i
COC(=O)c1sc2ccccc2c1-n1cccc1C(=O)C(=O)Nc1ccc(OC)cc1	-5%	-10%[9.24 µM]	-23%	8.2µM*	28%	5.8µM*
Cc1cc(NC(=O)CSc2ccc3c(c2)OCCO3)no1	-13%	1%[9.24 µM]	10%	i	-2%	i
CSc1nc(Nc2ccc(Cl)cc2)c(C#N)c(=O)[nH]1	-2%	-7%	-4%	5.2µM*	15%	5.2µM*
Cc1c(C(=O)Nc2ccc(-c3nnc4n3CCCCC4)cc2)oc2c1ccc1ccccc12	?	15µM*	?	?	?	?
CCn1nc(C)c(C(=O)Nc2cc(Oc3cc(C)cc(C)c3)cc([N+](=O)[O-])c2)c1C	?	?	?	3.3µM*	23µM*	18µM*
CC(C)Cc1ccc(CN2CCCC(NC(=O)c3cnc4ccccn4c3=O)C2)cc1 (stereo unspecified)	?	-7%	-11%	?	?	16µM*
CCc1ccccc1NC(=O)CC(NCc1ccccc1)C(=O)O (stereo unspecified)	-8%	0%	1%	i	-3%	i
